Experimental findings from PubChem BioAssay (NCI) are described below.

About 83,000 compounds went through this panel and 20% of them were active in at least one assay; those are over-represented in the sample as a whole.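 Treatment: one concentration, 48 hours, 96-well format. Scoring: percent growth, with anything below 10 considered active.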 Unmarked numbers belong to inactive results. Calls of active or inactive are those of the source.

Holding throughout (test): NCI-60 one-dose screen, 48 h (100 = growth as untreated, 0 = no growth, -100 = all killed)
One assay has as its system DU-145 prostate. Particulars: 10 µM unless noted.
A further assay deals with K-562 leukemia. Particulars: 10 µM unless noted.
The subject of the next assay is MALME-3M melanoma. The settings on record: 10 µM unless noted.
Another assay relates to MDA-MB-231 breast. Particulars: 10 µM unless noted.
A further assay has as its system RXF 393 renal. The settings on record: 10 µM unless noted.
The next assay deals with SF-268 CNS. Particulars: 10 µM unless noted.
The test system of another assay is SF-295 CNS. Particulars: 10 µM unless noted.
The next assay relates to SF-539 CNS. The settings on record: 10 µM unless noted.
Another assay relates to UACC-257 melanoma. Particulars: 10 µM unless noted.
A further assay deals with M14 melanoma. The settings on record: 10 µM unless noted.
For another assay, the system named is HCT-15 colon. The settings on record: 10 µM unless noted.
A further assay has as its system HT29 colon. Particulars: 10 µM unless noted.
A further assay deals with SNB-75 CNS. Particulars: 10 µM unless noted.
For the next assay, the system named is SNB-19 CNS. The settings on record: 10 µM unless noted.
The test system of the next assay is U251 CNS. The settings on record: 10 µM unless noted.
The test system of the next assay is PC-3 prostate. The settings on record: 10 µM unless noted.
The subject of the next assay is SK-MEL-5 melanoma. Particulars: 10 µM unless noted.
A further assay has as its system UACC-62 melanoma. Particulars: 10 µM unless noted.
A further assay has as its system LOX IMVI melanoma. The settings on record: 10 µM.
For another assay, the system named is SK-MEL-28 melanoma. The settings on record: 10 µM unless noted.

For the molecule `CNS(=O)(=O)c1ccc(Nc2ccc(C(F)(F)F)cc2)c(-c2cn(C)cn2)c1`, the growth was 62.3% in the assay with DU-145 prostate; 21.5% with K-562 leukemia; 68.1% in the assay with MALME-3M melanoma; 60.3% with MDA-MB-231 breast; 52.1% in the assay on RXF 393 renal; 41.5% in the assay on SF-268 CNS. Further, the growth is 43.7% in the assay with SF-295 CNS; 64.4% in the assay with SF-539 CNS; 64% with UACC-257 melanoma; 49.8% with M14 melanoma; 34.5% in the assay with HCT-15 colon; 49.6% in the assay on HT29 colon. The growth in the assay with SNB-75 CNS is 90.9%; in the assay with SNB-19 CNS it was 49.5%; in the assay with U251 CNS it was 51.1%; in the assay with PC-3 prostate it was 57.6%; in the assay with SK-MEL-5 melanoma, 60.1%; in the assay with UACC-62 melanoma, 37.1%. Also, the growth was 43.1% in the assay with LOX IMVI melanoma and 74.8% with SK-MEL-28 melanoma.

As for `CCCCc1c(Nn2cnnn2)no[n+]1[O-]`, the growth in the assay on DU-145 prostate is 56.2%; in the assay with K-562 leukemia, 28.2%; with MALME-3M melanoma it was 68.7%; in the assay on MDA-MB-231 breast, 49.3%; in the assay with RXF 393 renal, 39.5%; with SF-268 CNS it was 82.2%. In addition, the growth in the assay with SF-295 CNS was 56.9%; with SF-539 CNS it was 57%; with UACC-257 melanoma it was 68.5%; with M14 melanoma, 68.1%; with HCT-15 colon, 32.8%; in the assay on HT29 colon it was 59.5%. Moreover, the growth is 48.9% in the assay on SNB-75 CNS; 72.3% in the assay with SNB-19 CNS; 51.3% in the assay with U251 CNS; 58.1% in the assay with PC-3 prostate; 80.6% with SK-MEL-5 melanoma; 52.4% in the assay with UACC-62 melanoma. The growth in the assay with SK-MEL-28 melanoma was 73%.

With `S=C(Nc1ccc(OCc2nc3ccccc3[nH]2)cc1)NC1CCCCC1`, the growth in the assay with DU-145 prostate was 98.4%; with K-562 leukemia, 108%; with MALME-3M melanoma, 67.6%; with MDA-MB-231 breast, 100%; with RXF 393 renal, 147%; in the assay on SF-268 CNS, 106%. The growth with SF-295 CNS was 74.4%; in the assay on SF-539 CNS, 79.5%; in the assay with UACC-257 melanoma it was 95.5%; with M14 melanoma, 105%; in the assay on HCT-15 colon it was 106%; in the assay with HT29 colon, 102%. Further, the growth in the assay with SNB-75 CNS is 99.1%; in the assay on SNB-19 CNS, 94%; in the assay with U251 CNS it was 97%; in the assay on PC-3 prostate, 95.8%; in the assay with SK-MEL-5 melanoma it was 92.3%; in the assay with UACC-62 melanoma it was 77.6%. Also, the growth in the assay with SK-MEL-28 melanoma is 85.2%.

Regarding `CCOP(=O)(OCCCl)c1nc(-c2ccc(C)cc2)oc1NCc1ccccc1` (stereo not drawn), the growth was 96% in the assay with DU-145 prostate; 50.3% in the assay on K-562 leukemia; 102% in the assay with MALME-3M melanoma; 65.1% in the assay with MDA-MB-231 breast; 84.4% in the assay with RXF 393 renal; 73.7% with SF-268 CNS. Besides, the growth in the assay with SF-295 CNS was 79.9%; in the assay with SF-539 CNS, 87.2%; in the assay on UACC-257 melanoma it was 92.6%; in the assay on M14 melanoma, 86.3%; in the assay with HCT-15 colon, 57.6%; in the assay on HT29 colon, 81.7%. The growth with SNB-75 CNS is 69.9%; in the assay on SNB-19 CNS, 65.8%; with U251 CNS, 74.6%; in the assay on PC-3 prostate it was 44.4%; with SK-MEL-5 melanoma, 84.8%; in the assay with UACC-62 melanoma, 60.4%. For the same molecule, the growth in the assay on SK-MEL-28 melanoma is 108%.

For the molecule `COc1cc(-c2nc3cc(Cl)c(Cl)cc3[nH]2)ccc1OCc1nnc(-c2cccs2)o1`, the growth in the assay on DU-145 prostate is 34.7%; in the assay on K-562 leukemia it was 54%; in the assay on MALME-3M melanoma, 18.1%; in the assay with MDA-MB-231 breast it was 17.9%; in the assay with RXF 393 renal, -2.12% (active); with SF-268 CNS it was 68.5%. The growth in the assay with SF-295 CNS was 31.9%; with SF-539 CNS, 104%; in the assay on UACC-257 melanoma, 61.2%; with M14 melanoma it was 41.8%; with HCT-15 colon, 25.8%; in the assay on HT29 colon, 58.2%. Further, the growth in the assay with SNB-75 CNS is 114%; in the assay on SNB-19 CNS, 65.8%; in the assay on U251 CNS, 71.1%; in the assay with PC-3 prostate, 50%; with SK-MEL-5 melanoma, 44.6%; in the assay on UACC-62 melanoma it was 21.3%. Moreover, the growth with SK-MEL-28 melanoma is 31.4%.

With `CCN1C(=O)/C(=N\N=C(/C)c2ccc3c(c2)Nc2ccccc2S3)c2cc(Cl)ccc21`, the growth with DU-145 prostate was 71.8%; in the assay with K-562 leukemia it was 38.2%; with MALME-3M melanoma, 35.9%; in the assay with MDA-MB-231 breast, 66.8%; with RXF 393 renal, 65.9%; in the assay with SF-268 CNS, 43.8%. For the same molecule, the growth in the assay with SF-295 CNS was 43.2%; with SF-539 CNS, 73.3%; in the assay with UACC-257 melanoma it was 25.7%; in the assay with M14 melanoma, 67.5%; in the assay on HCT-15 colon, 46.7%; with HT29 colon it was 71.6%. Also, the growth with SNB-75 CNS was 76%; in the assay with SNB-19 CNS it was 64.4%; with U251 CNS, 73.7%; with PC-3 prostate, 40.5%; in the assay on SK-MEL-5 melanoma it was 7.2% (active); in the assay with UACC-62 melanoma, 32.7%. In addition, the growth in the assay on SK-MEL-28 melanoma was 47.2%.

Consider `Cn1cc(-c2nc(N)nnc2-c2c[nH]c3ccc(F)cc23)c2cccnc21`, for which the growth in the assay on DU-145 prostate is 49.9%; with K-562 leukemia, 30.2%; in the assay on MALME-3M melanoma, 64.5%; in the assay with MDA-MB-231 breast, 22%; in the assay on RXF 393 renal, 60.5%; with SF-268 CNS, 34%. Moreover, the growth is 15.8% in the assay on SF-295 CNS; 40.8% in the assay on SF-539 CNS; 61.9% with UACC-257 melanoma; 26.3% with M14 melanoma; 51.8% in the assay on HCT-15 colon; 44.5% with HT29 colon. The growth in the assay on SNB-75 CNS is 7.07% (active); in the assay on SNB-19 CNS, 39%; with U251 CNS, 35.7%; in the assay on PC-3 prostate, 51.2%; in the assay on SK-MEL-5 melanoma it was 35.3%; with UACC-62 melanoma it was 29.8%. Further, the growth in the assay on SK-MEL-28 melanoma is 75.1%.

With `COc1cc(/C=C/C(=O)c2ccc(C)cc2)ccc1Oc1nc(Nc2ccc(F)cc2)nc(N(C)C)n1`, the growth is 50.1% in the assay on DU-145 prostate; 26.8% in the assay with K-562 leukemia; 69% with MALME-3M melanoma; 31.2% in the assay with MDA-MB-231 breast; 47.8% in the assay with RXF 393 renal; 47.1% in the assay with SF-268 CNS. For the same molecule, the growth was 30% in the assay with SF-295 CNS; -31.9% (active) with SF-539 CNS; 41.3% with UACC-257 melanoma; 56.9% with M14 melanoma; 17.3% in the assay on HCT-15 colon; 44.1% with HT29 colon. The growth in the assay with SNB-75 CNS is 50.8%; in the assay on SNB-19 CNS, 23.4%; with U251 CNS it was 11.3%; with PC-3 prostate, 50.8%; with SK-MEL-5 melanoma, 30.5%; in the assay with UACC-62 melanoma, 42.1%. Moreover, the growth in the assay on SK-MEL-28 melanoma is 73.4%.
